Measured values from PubChem BioAssay (Tox21).
Inconclusive results are not listed. A call without a number means that no potency is given here. Activity calls are given as the source filed them. The call rests on the fitted dose curve; in most records, active means well fitted curve in the direction sought with a large enough effect in the repeat runs; inconclusive means weak or mixed curves; inactive means no such curve, though single readings can be large; an effect the other way counts as inactive or inconclusive.

What was measured:
[1] = target: Cytochrome P450 2C19 (Homo sapiens) (UniProt P33261); assay: Cytochrome P450 Family 2 Subfamily C Member 19 (CYP2C19) small molecule antagonists: luciferase reporter qHTS assay (AID 1671197); settings: P450-Glo CYP2C19 enzyme, luciferin luminescence, 1 h; series mostly up to 115 µM; further: nearly all actives have a fitted effect of over 65% in size; further: potency means the concentration at half of the fitted maximal effect
Chain of Cytochrome P450 2C19 (Homo sapiens) (P33261 whole entry, looked up): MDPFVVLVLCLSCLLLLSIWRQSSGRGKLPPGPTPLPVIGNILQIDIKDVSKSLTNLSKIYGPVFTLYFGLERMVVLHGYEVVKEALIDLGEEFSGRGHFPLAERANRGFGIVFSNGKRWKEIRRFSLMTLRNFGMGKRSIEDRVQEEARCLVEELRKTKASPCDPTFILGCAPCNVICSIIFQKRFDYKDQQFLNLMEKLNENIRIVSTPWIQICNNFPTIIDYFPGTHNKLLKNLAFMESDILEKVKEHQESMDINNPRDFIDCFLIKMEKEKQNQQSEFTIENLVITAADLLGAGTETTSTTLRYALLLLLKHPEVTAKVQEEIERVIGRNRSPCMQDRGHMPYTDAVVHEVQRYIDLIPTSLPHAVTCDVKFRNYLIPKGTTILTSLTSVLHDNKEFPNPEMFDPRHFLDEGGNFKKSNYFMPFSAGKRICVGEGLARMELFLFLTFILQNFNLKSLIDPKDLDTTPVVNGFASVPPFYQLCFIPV
In short: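 Relative luminescence units recorded 20 min after the detection reagent stopped a 1 h, 37C CYP2C19 reaction on proluciferin substrate, which was started by NADPH regeneration following 10 min room-temperature compound preincubation; ketoconazole positive control.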

[2] = target: Cytochrome P450 2C9 (Homo sapiens) (UniProt P11712); assay: Cytochrome P450 Family 2 Subfamily C Member 9 (CYP2C9) small molecule antagonists: luciferase reporter qHTS assay (AID 1671198); settings: P450-Glo CYP2C9 enzyme assay, luciferin luminescence; series mostly up to 115 µM; further: nearly all actives have a fitted effect of over 50% in size; further: potency means the concentration at half of the fitted maximal effect
Chain of Cytochrome P450 2C9 (Homo sapiens) (P11712 whole entry, looked up): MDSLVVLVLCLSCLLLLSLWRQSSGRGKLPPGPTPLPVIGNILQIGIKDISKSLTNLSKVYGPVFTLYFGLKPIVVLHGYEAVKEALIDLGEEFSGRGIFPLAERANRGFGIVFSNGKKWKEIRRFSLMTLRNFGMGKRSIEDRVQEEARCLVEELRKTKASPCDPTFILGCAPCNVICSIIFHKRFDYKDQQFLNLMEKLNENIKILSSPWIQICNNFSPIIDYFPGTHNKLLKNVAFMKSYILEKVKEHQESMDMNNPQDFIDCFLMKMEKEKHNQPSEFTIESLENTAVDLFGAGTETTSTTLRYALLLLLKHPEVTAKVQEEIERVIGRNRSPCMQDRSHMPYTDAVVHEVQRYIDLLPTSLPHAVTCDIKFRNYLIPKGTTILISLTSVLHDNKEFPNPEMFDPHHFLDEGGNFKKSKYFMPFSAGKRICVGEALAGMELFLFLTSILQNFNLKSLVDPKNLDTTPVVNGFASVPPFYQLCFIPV
In short: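 P450-Glo proluciferin substrate with CYP2C9 enzyme; 10 min RT preincubation, then NADPH regeneration 1 h at 37C; luciferin detection reagent 20 min RT, luminescence in relative luminescence units.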

[3] = target: Cytochrome P450 1A2 (Homo sapiens) (UniProt P05177); assay: Cytochrome P450 Family 1 Subfamily A Member 2 (CYP1A2) small molecule antagonists: luciferase reporter qHTS assay (AID 1671199); settings: P450-Glo CYP1A2 enzyme, luciferin luminescence, 1 h; series mostly up to 115 µM; further: nearly all actives have a fitted effect of over 50% in size; further: potency means the concentration at half of the fitted maximal effect
Chain of Cytochrome P450 1A2 (Homo sapiens) (P05177 whole entry, looked up): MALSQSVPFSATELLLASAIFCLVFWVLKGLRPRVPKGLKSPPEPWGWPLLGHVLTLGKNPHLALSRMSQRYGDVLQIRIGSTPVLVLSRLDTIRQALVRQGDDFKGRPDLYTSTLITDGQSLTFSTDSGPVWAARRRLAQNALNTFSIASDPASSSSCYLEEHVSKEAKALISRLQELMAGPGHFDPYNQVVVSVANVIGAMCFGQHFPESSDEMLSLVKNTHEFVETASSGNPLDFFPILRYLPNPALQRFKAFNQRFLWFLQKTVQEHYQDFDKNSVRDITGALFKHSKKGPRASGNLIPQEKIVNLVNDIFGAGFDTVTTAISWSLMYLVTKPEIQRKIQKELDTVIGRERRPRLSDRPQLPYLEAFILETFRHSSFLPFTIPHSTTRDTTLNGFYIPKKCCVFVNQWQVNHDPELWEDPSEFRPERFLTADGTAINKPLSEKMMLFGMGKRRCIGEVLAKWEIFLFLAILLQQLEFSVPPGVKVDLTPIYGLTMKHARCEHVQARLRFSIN
In short: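 CYP1A2 turnover of a luminogenic substrate was quantified after 1 h with NADPH regeneration at room temperature. Furafylline served as positive control.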

[4] = target: Voltage-gated inwardly rectifying potassium channel KCNH2 (Homo sapiens) (UniProt Q12809); assay: Human Ether-a-go-go-Related Gene (hERG) channel small molecule antagonists: fluorescence cell-based qHTS assay (AID 1671200); settings: hERG-U2OS cells, FluxOR thallium flux fluorescence; series mostly up to 76.8 µM; further: nearly all actives have a fitted effect of over 50% in size; further: potency means the concentration at half of the fitted maximal effect
Chain of Voltage-gated inwardly rectifying potassium channel KCNH2 (Homo sapiens) (Q12809 whole entry, looked up): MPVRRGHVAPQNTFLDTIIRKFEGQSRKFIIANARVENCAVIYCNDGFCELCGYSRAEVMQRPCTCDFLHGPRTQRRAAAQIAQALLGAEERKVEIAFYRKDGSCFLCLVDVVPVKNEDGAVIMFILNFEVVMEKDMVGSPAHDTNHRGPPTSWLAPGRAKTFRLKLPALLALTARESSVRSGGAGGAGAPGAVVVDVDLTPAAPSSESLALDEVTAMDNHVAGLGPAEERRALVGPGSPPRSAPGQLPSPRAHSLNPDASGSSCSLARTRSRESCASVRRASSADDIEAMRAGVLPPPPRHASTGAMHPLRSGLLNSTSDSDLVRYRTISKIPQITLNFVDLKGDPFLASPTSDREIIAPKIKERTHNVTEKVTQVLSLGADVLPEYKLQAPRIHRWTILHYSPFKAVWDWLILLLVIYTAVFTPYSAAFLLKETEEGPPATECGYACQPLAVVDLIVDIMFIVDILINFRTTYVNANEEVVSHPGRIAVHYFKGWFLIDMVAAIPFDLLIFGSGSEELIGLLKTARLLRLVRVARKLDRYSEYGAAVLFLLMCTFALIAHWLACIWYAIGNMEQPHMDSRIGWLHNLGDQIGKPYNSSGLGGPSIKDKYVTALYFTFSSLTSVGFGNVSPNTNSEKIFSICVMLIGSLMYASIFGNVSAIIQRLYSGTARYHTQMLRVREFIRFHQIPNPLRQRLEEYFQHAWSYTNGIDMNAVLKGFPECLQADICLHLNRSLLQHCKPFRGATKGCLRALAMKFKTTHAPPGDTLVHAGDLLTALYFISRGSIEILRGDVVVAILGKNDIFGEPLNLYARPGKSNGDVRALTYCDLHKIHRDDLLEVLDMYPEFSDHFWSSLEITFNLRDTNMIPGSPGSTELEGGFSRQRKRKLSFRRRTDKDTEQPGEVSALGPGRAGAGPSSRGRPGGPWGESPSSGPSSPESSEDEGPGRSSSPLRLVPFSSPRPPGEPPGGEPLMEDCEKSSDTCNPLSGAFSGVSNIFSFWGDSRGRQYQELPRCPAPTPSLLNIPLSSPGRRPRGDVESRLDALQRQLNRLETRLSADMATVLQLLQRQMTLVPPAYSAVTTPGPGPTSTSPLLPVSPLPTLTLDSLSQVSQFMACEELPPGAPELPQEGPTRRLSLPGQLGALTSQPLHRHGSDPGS
In short: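 Kinetic two-minute fluorescence traces, sampled at 1 s, were collected following thallium stimulus of U2OS cells (1000 per well) that had been cultured overnight at 37 C and loaded with FluxOR II.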

[5] = target: Cytochrome P450 3A4 (Homo sapiens) (UniProt P08684); assay: Cytochrome P450 Family 3 Subfamily A Member 4 (CYP3A4) small molecule antagonists: luciferase reporter qHTS assay (AID 1671201); settings: P450-Glo CYP3A4 enzyme, luciferin luminescence, 1 h; series mostly up to 115 µM; further: nearly all actives have a fitted effect of over 50% in size
Chain of Cytochrome P450 3A4 (Homo sapiens) (P08684 whole entry, looked up): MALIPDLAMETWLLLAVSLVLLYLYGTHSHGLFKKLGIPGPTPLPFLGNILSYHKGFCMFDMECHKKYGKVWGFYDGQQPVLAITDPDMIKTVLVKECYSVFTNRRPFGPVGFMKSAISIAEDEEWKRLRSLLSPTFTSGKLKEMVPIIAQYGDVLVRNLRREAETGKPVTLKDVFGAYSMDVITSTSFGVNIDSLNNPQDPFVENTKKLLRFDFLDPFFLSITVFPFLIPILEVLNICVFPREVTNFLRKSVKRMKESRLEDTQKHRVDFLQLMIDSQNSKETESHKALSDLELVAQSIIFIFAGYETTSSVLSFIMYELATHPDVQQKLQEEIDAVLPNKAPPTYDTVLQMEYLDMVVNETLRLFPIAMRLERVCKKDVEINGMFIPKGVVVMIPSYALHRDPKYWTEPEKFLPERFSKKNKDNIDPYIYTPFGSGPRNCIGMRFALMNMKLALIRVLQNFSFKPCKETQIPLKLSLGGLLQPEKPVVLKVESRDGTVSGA
In short: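 Proluciferin-to-luciferin conversion by CYP3A4, NADPH-regenerated, 1 h RT; luminescence read as RLU. Ketoconazole as control.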

Row | SMILES | Potency [1] | Potency [2] | Potency [3] | Potency [4] | Potency [5]
1 | Cc1cccc(C)c1NC(=O)c1ccc(N)cc1 | inactive | inactive | inactive | inactive | 
2 | C#Cc1ccc(-c2ccccc2F)cc1 | 7.76 µM (active) | 15.5 µM (active) | 0.911 µM (active) | inactive | 
3 | O=[N+]([O-])c1ccc(O)cc1C(F)(F)F | inactive | 22.4 µM (active) | 35.6 µM (active) | inactive | 
4 | COc1ccc2c(c1)c(CC(=O)OC/C=C(\C)CC/C=C(\C)CCC=C(C)C)c(C)n2C(=O)c1ccc(Cl)cc1 | 15.5 µM (active) | 17.4 µM (active) | 17.4 µM (active) | inactive | 
5 | CCCC(=O)OCOC(=O)C1=C(C)NC(C)=C(C(=O)OC)C1c1cccc(Cl)c1Cl (stereo not given) | 1.74 µM (active) | 2.19 µM (active) |  |  | 
6 | COc1ccc2cc1Oc1ccc(cc1)C[C@H]1c3c(cc4c(c3Oc3cc5c(cc3OC)CCN(C)[C@@H]5C2)OCO4)CCN1C | inactive | 30.9 µM (active) | inactive | 9.52 µM (active) | 
7 | Nc1nc(N)nc(-c2cc(Cl)ccc2Cl)n1 | inactive | inactive | 17.4 µM (active) | inactive | inactive
8 | O=C1CCCCCCCCCCCCCCCO1 | inactive | inactive | inactive | inactive | 
9 | c1ccc(C(O[C@@H]2CCCN(CCc3ccc4c(c3)OCO4)C2)c2ccccc2)cc1 | 35.6 µM (active) | 17.8 µM (active) | 39.9 µM (active) | 0.977 µM (active) | 
10 | C#C[C@]1(OC(C)=O)CC[C@H]2[C@@H]3CCC4=C[C@@H](OC(C)=O)CC[C@@H]4[C@H]3CC[C@@]21C | 21.9 µM (active) | 12.3 µM (active) | inactive | inactive | inactive
